Laboratory results taken from the supplement of paper PMC6555819.

Legend:
Experiment in all cases: PBM binding z-score (relative to random genomic background probes); higher = stronger binding; sequences stand for … in GC…GCGATTGACAGCGTAGAATGAAGG
[1] = test system: RARb homodimer (NR concentration 270 nM)
Procedure, shortened: (§1)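 The probes on custom Agilent 4×180K protein-binding microarrays were double-stranded, with 34-nt variable regions bearing direct-repeat seeds, single-nucleotide variants, half-site ablations and random human genomic background sequences. Incubation lasted 1 h with ligand-free nuclear receptor dimers in PBS pH 7.4, 2% milk, 0.02% Triton X-100, 1 mM DTT, 0.2 mg/mL BSA and 0.4 mg/ml salmon testes DNA. Antibodies against each partner (one per run) detected bound dimers, and fluorescence scans were regression-normalized. Binding z-scores take the random background probes as reference.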

[2] = test system: RARg:RXRa (NR concentration 270 nM, RXRa partner concentration 90 nM)
Procedure, shortened: as §1

[3] = test system: RARg homodimer (NR concentration 270 nM)
Procedure, shortened: as §1

[4] = test system: RXRa DBDmut IVT, anti-RXR (DBD mutation: RXRa K156A/R161A, NR concentration 90 nM)
Procedure, shortened: as §1

[5] = test system: RXRa homodimer (NR concentration 180 nM)
Procedure, shortened: as §1

[6] = test system: THRa:RXRa (NR concentration 90 nM, RXRa partner concentration 90 nM)
Procedure, shortened: as §1

[7] = test system: THRa homodimer (NR concentration 90 nM)
Procedure, shortened: as §1

[8] = test system: VDR homodimer (NR concentration 270 nM)
Procedure, shortened: as §1

CGTCCAAGGTCAGAGAGATCAGTGAATGCCGAGT
PBM binding z-score [1]: 3.33
PBM binding z-score [2]: 4.47
PBM binding z-score [3]: 5.03
PBM binding z-score [4]: 2.73
PBM binding z-score [5]: 3.39
PBM binding z-score [6]: 3.31
PBM binding z-score [7]: 1.57
PBM binding z-score [8]: 1.58

CGTCCAAGGTCAATGCTAGGTCAGTGGAAGCATT
PBM binding z-score [1]: 4.74
PBM binding z-score [2]: 7.51
PBM binding z-score [3]: 6.88
PBM binding z-score [4]: 3.57
PBM binding z-score [5]: 4.86
PBM binding z-score [6]: 4.32
PBM binding z-score [7]: 2.84
PBM binding z-score [8]: 3.57

CGAACTAGGTCAGAACAGGACTGTGAAGGATGAT
PBM binding z-score [1]: 1.6
PBM binding z-score [2]: 2.33
PBM binding z-score [3]: 2.99
PBM binding z-score [4]: 0.646
PBM binding z-score [5]: 1.19
PBM binding z-score [6]: 1.97
PBM binding z-score [7]: -0.0804
PBM binding z-score [8]: -0.341

TGAGTGAGGTTATAAGATCAGGGAACGTTGCAAA
PBM binding z-score [1]: 0.44
PBM binding z-score [2]: 1.43
PBM binding z-score [3]: 1.12
PBM binding z-score [4]: 0.109
PBM binding z-score [5]: 1.88
PBM binding z-score [6]: 1.59
PBM binding z-score [7]: 0.117
PBM binding z-score [8]: 0.655

ACTATCAGTTGACTTAGGGCAACCGATACGACGC
PBM binding z-score [1]: 0.986
PBM binding z-score [2]: 0.641
PBM binding z-score [3]: 1.1
PBM binding z-score [4]: 0.226
PBM binding z-score [5]: 0.399
PBM binding z-score [6]: 1.46
PBM binding z-score [7]: 0.315
PBM binding z-score [8]: 0.169

TCTGCTAGGTCAACGATGGTCAGATAATCTGCTA
PBM binding z-score [1]: 3.47
PBM binding z-score [2]: 3.89
PBM binding z-score [3]: 5.5
PBM binding z-score [4]: 0.978
PBM binding z-score [5]: 3.11
PBM binding z-score [6]: 3.17
PBM binding z-score [7]: 0.478
PBM binding z-score [8]: -0.329

TCATATAGGTCATACAGGTGAAAGTCGGCATCTA
PBM binding z-score [1]: 3.8
PBM binding z-score [2]: 5.21
PBM binding z-score [3]: 5.03
PBM binding z-score [4]: 2.68
PBM binding z-score [5]: 5.27
PBM binding z-score [6]: 3.42
PBM binding z-score [7]: 0.973
PBM binding z-score [8]: 1.81

TCAGACAGGTGAAGGTTACTCAGGTACGCAGTCG
PBM binding z-score [1]: 1.84
PBM binding z-score [2]: 1.16
PBM binding z-score [3]: 1.17
PBM binding z-score [4]: 1.54
PBM binding z-score [5]: 1.72
PBM binding z-score [6]: 2.58
PBM binding z-score [7]: 0.799
PBM binding z-score [8]: 0.58

CGTCCAAGGTCAATGCTAGGTCAGTTAAAGCATT
PBM binding z-score [1]: 5.03
PBM binding z-score [2]: 7.56
PBM binding z-score [3]: 6.8
PBM binding z-score [4]: 3.49
PBM binding z-score [5]: 5.03
PBM binding z-score [6]: 4.67
PBM binding z-score [7]: 2.9
PBM binding z-score [8]: 3.2

AGTCAAAGTTCATATAGGTAACGTAAGATATGCT
PBM binding z-score [1]: 3.55
PBM binding z-score [2]: 5.1
PBM binding z-score [3]: 5.32
PBM binding z-score [4]: 4.83
PBM binding z-score [5]: 4.41
PBM binding z-score [6]: 2.28
PBM binding z-score [7]: -0.342
PBM binding z-score [8]: 5.14

CTACCAAGGCGAACAAGGTCGTTGATTACTATTC
PBM binding z-score [1]: 0.781
PBM binding z-score [2]: 0.29
PBM binding z-score [3]: 0.0992
PBM binding z-score [4]: 0.854
PBM binding z-score [5]: 0.744
PBM binding z-score [6]: 2.38
PBM binding z-score [7]: 0.72
PBM binding z-score [8]: 1.38

ATATGTAGGTTAGATCCGGGTCATTCAGGCTATG
PBM binding z-score [1]: 2.63
PBM binding z-score [2]: 3.21
PBM binding z-score [3]: 1.63
PBM binding z-score [4]: 0.691
PBM binding z-score [5]: 2.65
PBM binding z-score [6]: 3.63
PBM binding z-score [7]: 2.08
PBM binding z-score [8]: 1.71

TCATATAGGTAAAAGGTGAAAGTTGGTGTGGTAA
PBM binding z-score [1]: 2.19
PBM binding z-score [2]: 2.24
PBM binding z-score [3]: 0.981
PBM binding z-score [4]: 1.89
PBM binding z-score [5]: 3.27
PBM binding z-score [6]: 1.9
PBM binding z-score [7]: 0.96
PBM binding z-score [8]: 0.577

ATATGTAGGTTAGCTGGGGTCTTTCAGACTAGGC
PBM binding z-score [1]: 0.902
PBM binding z-score [2]: 0.713
PBM binding z-score [3]: 0.709
PBM binding z-score [4]: 0.448
PBM binding z-score [5]: 0.914
PBM binding z-score [6]: 3.67
PBM binding z-score [7]: 0.871
PBM binding z-score [8]: 0.329

ACTATTAGTTGACTTAGGGCAAACGATACGACGC
PBM binding z-score [1]: 0.722
PBM binding z-score [2]: 0.773
PBM binding z-score [3]: 1.08
PBM binding z-score [4]: 0.703
PBM binding z-score [5]: 0.56
PBM binding z-score [6]: 1.24
PBM binding z-score [7]: 0.149
PBM binding z-score [8]: -0.123

CCTCGGAGGATAACAGGAGGTCAGAGCTGCCAGA
PBM binding z-score [1]: 2.61
PBM binding z-score [2]: 2.32
PBM binding z-score [3]: 2.11
PBM binding z-score [4]: -0.476
PBM binding z-score [5]: 1.73
PBM binding z-score [6]: 2.4
PBM binding z-score [7]: 0.791
PBM binding z-score [8]: 0.96

CAAACTGGGTCACAGAGGTCAAAGTCCGTGCGTA
PBM binding z-score [1]: 5.5
PBM binding z-score [2]: 7.14
PBM binding z-score [3]: 7.26
PBM binding z-score [4]: 3.26
PBM binding z-score [5]: 7.99
PBM binding z-score [6]: 4.4
PBM binding z-score [7]: 2.19
PBM binding z-score [8]: 5.91

CCTATTAGTTGCCCATAAGGGCAACCGAAGCTCG
PBM binding z-score [1]: 1.75
PBM binding z-score [2]: 0.539
PBM binding z-score [3]: 0.688
PBM binding z-score [4]: 0.215
PBM binding z-score [5]: 0.507
PBM binding z-score [6]: 1.65
PBM binding z-score [7]: 1.67
PBM binding z-score [8]: 0.922

AGACTGAGGTTATTAAGATCAGGGAATTGCGGTC
PBM binding z-score [1]: 0.996
PBM binding z-score [2]: 1.13
PBM binding z-score [3]: 0.72
PBM binding z-score [4]: 1.53
PBM binding z-score [5]: 1.54
PBM binding z-score [6]: 1.91
PBM binding z-score [7]: 0.441
PBM binding z-score [8]: 0.749

CCTGCTAGGTGATGGTCAGCTAATCTACAGTATG
PBM binding z-score [1]: -0.121
PBM binding z-score [2]: -0.189
PBM binding z-score [3]: 0.108
PBM binding z-score [4]: -0.024
PBM binding z-score [5]: -0.424
PBM binding z-score [6]: -0.498
PBM binding z-score [7]: -0.545
PBM binding z-score [8]: -0.612

ACTATTAGTTGGGACGAGGGCAACCGATAGGTTG
PBM binding z-score [1]: 1.37
PBM binding z-score [2]: 0.644
PBM binding z-score [3]: 0.82
PBM binding z-score [4]: 0.0733
PBM binding z-score [5]: 0.516
PBM binding z-score [6]: 1.64
PBM binding z-score [7]: 0.629
PBM binding z-score [8]: 1.12

TCTTGTAGATCATGCAGGTTAAGAAAGCCTGAGT
PBM binding z-score [1]: 0.268
PBM binding z-score [2]: 0.108
PBM binding z-score [3]: 0.0949
PBM binding z-score [4]: 0.784
PBM binding z-score [5]: 0.65
PBM binding z-score [6]: 0.509
PBM binding z-score [7]: -0.0439
PBM binding z-score [8]: 0.115

TCTAGTTGGTCCAAGGTCACACACTCGAAATGCG
PBM binding z-score [1]: 4.11
PBM binding z-score [2]: 4.07
PBM binding z-score [3]: 3.8
PBM binding z-score [4]: 2.01
PBM binding z-score [5]: 4.39
PBM binding z-score [6]: 4.31
PBM binding z-score [7]: 4.14
PBM binding z-score [8]: 3.22

TCATATAGGTAAAGAGGTGAAAGTCCGTAAGTTA
PBM binding z-score [1]: 1.56
PBM binding z-score [2]: 1.37
PBM binding z-score [3]: 0.762
PBM binding z-score [4]: 1.73
PBM binding z-score [5]: 2.04
PBM binding z-score [6]: 1.8
PBM binding z-score [7]: 0.621
PBM binding z-score [8]: 0.613

CCTACTGGGCCAAGGTCATTTATCAGTCAAAGCA
PBM binding z-score [1]: 3.46
PBM binding z-score [2]: 3.47
PBM binding z-score [3]: 2.79
PBM binding z-score [4]: 1.61
PBM binding z-score [5]: 3.07
PBM binding z-score [6]: 3.27
PBM binding z-score [7]: 2.44
PBM binding z-score [8]: 3.42

CGTCAAAGTTCAAGGTAACGTATCAGAAAGCAGC
PBM binding z-score [1]: 3.97
PBM binding z-score [2]: 5.22
PBM binding z-score [3]: 6.45
PBM binding z-score [4]: 4.52
PBM binding z-score [5]: 4.44
PBM binding z-score [6]: 3.06
PBM binding z-score [7]: 1.44
PBM binding z-score [8]: 3.38

CCTACTGGGCCTAGGTCATTGATCAGTCAAAGCA
PBM binding z-score [1]: 2.06
PBM binding z-score [2]: 2.02
PBM binding z-score [3]: 1.46
PBM binding z-score [4]: -0.592
PBM binding z-score [5]: 1.34
PBM binding z-score [6]: 2.07
PBM binding z-score [7]: 0.765
PBM binding z-score [8]: 0.74

CTCGAAAGGTCGTGCTCAGGTGAATATACCAAAC
PBM binding z-score [1]: 3.06
PBM binding z-score [2]: 5.46
PBM binding z-score [3]: 4.17
PBM binding z-score [4]: 2.45
PBM binding z-score [5]: 5.01
PBM binding z-score [6]: 4.38
PBM binding z-score [7]: 1.6
PBM binding z-score [8]: 1.27
